The source of these data is the supplement of paper PMC10105736.

Holding throughout (assay): MAPPIT interaction score (arbitrary units); higher = stronger binary interaction signal, active = hit call of the paper
Test [1] concerns the target isoQC. As to conditions: MAPPIT configuration: N-N; pair source set: DPIM.
Test [2] deals with jvl. As to conditions: pair source set: RRS.
Test [3] concerns the target ihog. The following applies: pair source set: Lit-BM-16.
The target in test [4] is gus. As to conditions: MAPPIT configuration: N-N; pair source set: Finley_Y2H.
Test [5] concerns the target ix. As to conditions: pair source set: Lit-BM-16.
In test [6] the target is hid. As to conditions: pair source set: RRS.
Test [7] addresses laza. The following applies: MAPPIT configuration: N-N; pair source set: screen_2.
Test [8] has as its target kappaB-Ras. The following applies: MAPPIT configuration: N-N; pair source set: DPIM.
The target of test [9] is htl. As to conditions: MAPPIT configuration: N-N; pair source set: RRS.
In test [10] the target is l(3)neo38. The following applies: MAPPIT configuration: N-N; pair source set: Lit-BS-16.
The target of test [11] is lola. As to conditions: pair source set: RRS.

Unmarked numbers belong to inactive results.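 The calls were made as follows: active = MAPPIT score above the 99th percentile of random reference set scores in the same batch; inactive = at or below it.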
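Also: HEK293T cells with Epo stimulation, STAT-responsive firefly luciferase reporter, fold induction versus unstimulated cells divided by the larger fold induction of two negative controls lacking either bait or prey.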

B1: fd59A (protein)
chain: MHTSTDPMHTLHDSVSLSPPLIKSSRGGSSIGNGIGCSASSRTAAADAMSMGCDDSDIEPSSMGGSGAAGGNGDGSGSSGGPLVKPPYSYIALITMAILQSPHKKLTLSGICDFIMSRFPYYKDKFPAWQNSIRHNLSLNDCFIKVPREPGNPGKGNFWTLDPLAEDMFDNGSFLRRRKRYKRAPTMQRFSFPAVFGTLSPFWIRKPVPLVPVHFNVPNFNGSREFDVVHNPADVFDSALRADKKFNFFANAEASFYQGSQSGDKFDRLPFMNRGRGADVLDALPHSSGSGGGVGGGSESSRGSKYKSPYAFDVATVASAAGIPGHRDYAERLSAGGGYMDLNVYNDDADTEADAEAEGDDDSCEDKIDVESGNEQEDSHISDSVDSACTNRLDAPPEALIFEASAEASDSSPRRRFDSEPLVLRTSKQSSAKDFRIETLIGHHLHRGGSQEETSD
On to B1, for which the MAPPIT interaction score in test [1] was 0.602.

B2: TH1 (protein)
chain: MEVEYDDSGWQGRAKGQTNPEETLEDNPQKTIQECLEKFLTPDYIMEPGIFTQLKRYFQSGGSPEEVISMLSENYKAVAQMANLLAEWLILAGVKVTEVQAMVENHLKEMILKSFDPKKADTIFTEEGETPDWLTEMIDHYTWRSLIYRLAEEYPDCLMLNFTIKLISDAGFQSEITSISTAAQQIEVFSRVLKTSIVKFLNNPDDVHGAIQECARMVCHGQHTYVYSQVLIQVLSQEQKGGFNMKRLSQEIIKYALQNNQNVTPITMALNGSAVYPQACQALTSMLTRNTLNPADITVLFRNYSGSDPPPIDLIRNPQFLELLVDALFRSGVKINPEHKPKYMFLLAYASAVIDQPAKKRPMTERMLNKEELKSTIQAIEKAHTICNVDQGSTELIAELQTLYNCIKYPVVGVGVIRWIENVVMEPSYFKLSTDSCPTHLAVLDEVAAVHPTLQQQILFLLIRLFESKQDELEILVQLEMKKMILDRMVNLLTRGCVVPVLRYIKQCCAIEDTDISLIRYFVTEVLETITHPYSPEFVQLFLPMVENEEITGTMRGEGDNDPVSEFIVHCKAHYTTV
On to B2, for which the MAPPIT interaction score was 0.00492 in [2] (MAPPIT configuration: N-C) and -0.0162 in test [2] (MAPPIT configuration: N-N).

B3: ihog (protein)
chain: MTLLTSSLLLFSLLTSRLEAIPVLEKSPAHPAHSAHPAHPAHPAHPAHPSPGVRILRAPESLVAPLGDEVVLECETSLQPERFEWSHRSSRSPGAGFKYLKTGTAKANVSQEAAISRLRVLVRPDTLGEYRCVGWFGPLVVTSTIARLELASTSLVDAQESESPLQWRVSAGNSVLWSCGQQVQSNPSASWSYYRNGVEIKPEFIGTNGNLFLSNVSSESSGSYSCQATNPASGERIQLPGSLQLQVTPEQRSESKSPHLLRGQPSSQEITIREGSSLLLLCPGVGSPPPTVVWSSPDVVGAVKNKRSKVFGHALEISNTRVNDAGTYICFQDNGVRPALEHYIKVHVEQPPQIVRPPWADLTNEGDRLKLECKATGVPTPEIYWLLNGHSSIDDSEAELSNNFLILHSVLKRHAGYVQCFARNRLGEHSAGTLLQVNPKQIQEPRESGGTHRPKPNQGSRQKQMYPPTPPNVTRLSDESVMLRWMVPRNDGLPIVIFKVQYRMVGKRKNWQTTNDNIPYGKPKWNSELGKSFTASVTDLKPQHTYRFRILAVYSNNDNKESNTSAKFYLQPGAALDPMPVPELLEIEEYSETAVVLHWSLASDADEHLITGYYAYYRPSSSAGEYFKATIEGAHARSFKIAPLETATMYEFKLQSFSAASASEFSALKQGRTQRPKTSTTEEPTLQMGDRDTTTPSHNETFNMSPMLTGTIGGGAVLILLLISTCFCVCRRRNSRSRGNNPNKPRMAELRDDFVPLGNCSPTKQRQRTRHIHITLNPLAQQQQQALEEKNDTDQDAPYYQRPSSYDYDPTLRRMSSSSLRRSQRTLERAGGSNGSNNGNNNNLNQSAEAGSIENPGKPGRVLMKRPRLSSRSENLSSGSLNSVGV
On to B3, for which the MAPPIT interaction score is -0.576 in test [3] (MAPPIT configuration: N-C) and -0.268 in test [3] (MAPPIT configuration: N-N).

B4: Sirt2 (protein)
chain: MDKVRRFFANTLHLGGSSDAKEEVKVEKVIPDLSFDGFAEHWRVHGFRKIVTMVGAGISTSAGIPDFRSPGSGLYSNLKKYELPHPTAIFDLDYFEKNPAPFFALAKELYPGSFIPTPAHYFIRLLNDKGLLQRHYTQNIDTLDRLTGLPEDKIIEAHGSFHTNHCIKCRKEYDMDWMKAEIFADRLPKCQKCQGVVKPDIVFFGENLPKRFYSSPEEDFQDCDLLIIMGTSLEVQPFASLVWRPGPRCIRLLINRDAVGQASCVLFMDPNTRSLLFDKPNNTRDVAFLGDCDAGVMALAKALGWDQELQQLITSERKKLSGSQNSEELQQGKEKPQSDPDKMTSGDRDKKDASL
B4: the MAPPIT interaction score in test [4] was -0.0617.

B5: MED8 (protein)
chain: MQRDEKLFELTLDTVLQRLNDLKLAVLSMIQKLELEYETINWPTFLDNFAIISSHLTGLTKILAKEQCPPLRNRTVLPLLVSMDRDDTLINITEGRVPVFSHDIVPDYLRTRPDPITEQKMLQNEQKAANLTNDAAMKQVTQYNKVVSHVLDMVSKAREEWEIESSSRTGIQQTSSMADTQLLVAAVGMGKGLKLTNYGPGPGMMVPPSIRAPSPMGGPAMSPGNVQQQLGKAPSAVKTNIKSANQVHPFSR
Turning to B5, the MAPPIT interaction score in test [5] (MAPPIT configuration: N-C) was 3.01; in test [5] (MAPPIT configuration: N-N) it was 2.19.

B6: sesB (protein)
chain: MGNISASITSQSKMGKDFDAVGFVKDFAAGGISAAVSKTAVAPIERVKLLLQVQHISKQISPDKQYKGMVDCFIRIPKEQGFSSFWRGNLANVIRYFPTQALNFAFKDKYKQVFLGGVDKNTQFWRYFAGNLASGGAAGATSLCFVYPLDFARTRLAADTGKGGQREFTGLGNCLTKIFKSDGIVGLYRGFGVSVQGIIIYRAAYFGFYDTARGMLPDPKNTPIYISWAIAQVVTTVAGIVSYPFDTVRRRMMMQSGRKATEVIYKNTLHCWATIAKQEGTGAFFKGAFSNILRGTGGAFVLVLYDEIKKVL
On to B6, for which the results for the MAPPIT interaction score in test [6] (MAPPIT configuration: N-C) and in test [6] (MAPPIT configuration: N-N) were 0.0222 and -0.106, respectively.

B7: Es2 (protein)
chain: MSATTRTPATPGTPGTPGSLAMEVARVQNSALAEFKKPTAMVRHKNKPKILTEEKYIEEMSKIIQRDFFPDLERLRAQNDYLDAESRRDFVQMAEIRERYSLGRISGTGRSTSRRNNAMSPATFETPVSQAKCSNTPLPNSRATDTPFSTDGSEKSDAEGRDTTAKLSLDAFLQKYTSEDNQSFQEIIETAEAKLRQKYAVLYNHEKLSAEQLQRALMLPSIETQFEEPDPLRKIETWNYTNMNSIMYVPDGVEYTEEERVQLAERKQSIQHNATRLPDEAKHREMDTKKLNDEVPQNGAGGATATPKVRGFDLLRSPSPRPGEAFSPIMTWGEIDGTPFRLDGGDTPLRPTQGPSFRINENSRRENIAIALAERVSERMRNQKQMALDTARRNIGSPLIRTNMERLASMSPAAQLLATGKLGIRGTPRLRHTPSPMSGRKRKVTPGVVRSTNTPILGEPKPKQQAKISTPAKNVTIDTGSTLTDDLLKIPTKRRTAADFF
As to B7, the MAPPIT interaction score in test [7] was 0.373.

B8: Cp1 (protein)
chain: MNHLGVFETRFRPRTRHKSQRAQLIPEQITMRTAVLLPLLALLAVAQAVSFADVVMEEWHTFKLEHRKNYQDETEERFRLKIFNENKHKIAKHNQRFAEGKVSFKLAVNKYADLLHHEFRQLMNGFNYTLHKQLRAADESFKGVTFISPAHVTLPKSVDWRTKGAVTAVKDQGHCGSCWAFSSTGALEGQHFRKSGVLVSLSEQNLVDCSTKYGNNGCNGGLMDNAFRYIKDNGGIDTEKSYPYEAIDDSCHFNKGTVGATDRGFTDIPQGDEKKMAEAVATVGPVSVAIDASHESFQFYSEGVYNEPQCDAQNLDHGVLVVGFGTDESGEDYWLVKNSWGTTWGDKGFIKMLRNKENQCGIASASSYPLV
Take B8: in test [8], the MAPPIT interaction score is 0.259.

B9: Uba5 (protein)
chain: MSHAIDELQAIIADLKTELETEPKSSGGVASNSRLARDRIDRMSAEVVDSNPYSRLMALQRMNIVKDYERIRYKAVAIVGVGGVGSVTADMLTRCGIGKLILFDYDKVELANMNRLFFTPDQAGLSKVAAAAATLSFINPDVEIETHNYNITTVENFDRFLDTISQGGRIAGQPVDLVLSCVDNFEARMAINAACNERNLNWFESGVSENAVSGHIQFIRPGDTACFACAPPLVVAENIDEKTLKREGVCAASLPTTMGITAGFLVQNALKYLLNFGEVSDYLGYNALSDFFPKMTLKPNPQCDDRNCLVRQKEFQARPKPVLIEEKAVSEEPLHATNEWGIELVAEDAPESNTTPAETPVMGEGLRLAYEAPEKSSETSEETVSAATADETSLEDLMAQMKSM
Regarding B9, the MAPPIT interaction score in test [9] was 0.0658.

B10: Pdk1 (protein)
chain: MKCKSWSNKINNYVVRKIKSIKINGTQQQLQLPGSGASGIAAAAVITVASDCGENCSSNGTEHQQHFNIATTTATSATEATMPAMAKEKASATVSLGESNFRDINLKDLAVVVEAASRLHHQQNVCGCGAVSSTENNNNSRYGSSKYLTNGHTSPLAAAVASNSSSVATTPHCRMLHNCSLQQYQNDIRQQTEILDMLRQQHQQGYQSQQQQQQPQQQQEQQQQQEQSQQQQQLQNPAPRRSPNDFIFGRYIGEGSYSIVYLAVDIHSRREYAIKVCEKRLILRERKQDYIKREREVMHQMTNVPGFVNLSCTFQDQRSLYFVMTYARKGDMLPYINRVGSFDVACTRHYAAELLLACEHMHRRNVVHRDLKPENILLDEDMHTLIADFGSAKVMTAHERALATEHCSEQRRSNSDEDDEDSDRLENEDEDFYDRDSEELDDGDDEQQQEEMDSPRHRQRRYNRHRKASFVGTAQYVSPEVLQNGPITPAADLWALGCIVYQMIAGLPPFRGSNDYVIFKEILDCAVDFPQGFDKDAEDLVRKLLRVDPRDRLGAQDEFGYYESIRAHPFFAGIDWQTLRQQTPPPIYPYLPGVSQDEDFRSSYTVPGDLEPGLDERQISRLLSAELGVGSSVAMPVKRSTAKNSFDLNDAEKLQRLEQQKTDKWHVFADGEVILKKGFVNKRKGLFARKRMLLLTTGPRLIYIDPVQMIKKGEIPWSPDLRAEYKNFKIFFVHTPNRTYYLDDPEGYAIHWSEAIENMRKLAYGDPSSTSAVSCSSGSSNSLAVISNSSAASSSNSPTVKRSSPVNAPQASTASDNRTLGSTRTGTSPSKKTASK
On to B10, for which, in test [10], the MAPPIT interaction score was 1.81.

B11: CG3262 (protein)
chain: MERLLINTIWRSYATKLTGSQVKLMARGLPKKQPIIGVQDIIVVASGKGGVGKSTVAVNFACSLAKLGKRVGLLDGDIFGPTIPLLMNVHGEPVVNDKNLMIPPQNYNVKCLSMGMLTPVETSVIWRGPLVMSAIQRLLKGTDWGLLDVLVIDTPPGTGDVHLSLSQHAPITGVILVTTPHTAAVQVTLKGASMYEKLNVPIFGVVENMKYTICQNCNQRLEFFKDSRISSLPRKLISLPLDSRIADSNESGVPVVIKYPDSKYSYLFTQLAEEITQILNEQRCNQNQNNSAH
As to B11, the results for the MAPPIT interaction score in test [11] (MAPPIT configuration: N-C) and in test [11] (MAPPIT configuration: N-N) were 0.425 and 0.0633, respectively.
